We go through 45 compounds from PubChem BioAssay AID1964107 (National Center for Advancing Translational Sciences (NCATS), 2024).

Structures are written as SMILES. Among all 31,000 compounds or so, about 360 (1.2%) were called active. Inconclusive results (about 8%) are left out. Only a selection was taken, and actives are over-represented in it overall. A number with no mark means an inactive call. Calls come from the whole dose curve.
% is set by controls: 0 for no effect and ±100 for the full control effect; potency is the fitted concentration of half-maximal effect.

Polyprotein P1234 (Chikungunya virus (strain S27-African prototype)), sequence (Q8JUX6 whole entry, looked up): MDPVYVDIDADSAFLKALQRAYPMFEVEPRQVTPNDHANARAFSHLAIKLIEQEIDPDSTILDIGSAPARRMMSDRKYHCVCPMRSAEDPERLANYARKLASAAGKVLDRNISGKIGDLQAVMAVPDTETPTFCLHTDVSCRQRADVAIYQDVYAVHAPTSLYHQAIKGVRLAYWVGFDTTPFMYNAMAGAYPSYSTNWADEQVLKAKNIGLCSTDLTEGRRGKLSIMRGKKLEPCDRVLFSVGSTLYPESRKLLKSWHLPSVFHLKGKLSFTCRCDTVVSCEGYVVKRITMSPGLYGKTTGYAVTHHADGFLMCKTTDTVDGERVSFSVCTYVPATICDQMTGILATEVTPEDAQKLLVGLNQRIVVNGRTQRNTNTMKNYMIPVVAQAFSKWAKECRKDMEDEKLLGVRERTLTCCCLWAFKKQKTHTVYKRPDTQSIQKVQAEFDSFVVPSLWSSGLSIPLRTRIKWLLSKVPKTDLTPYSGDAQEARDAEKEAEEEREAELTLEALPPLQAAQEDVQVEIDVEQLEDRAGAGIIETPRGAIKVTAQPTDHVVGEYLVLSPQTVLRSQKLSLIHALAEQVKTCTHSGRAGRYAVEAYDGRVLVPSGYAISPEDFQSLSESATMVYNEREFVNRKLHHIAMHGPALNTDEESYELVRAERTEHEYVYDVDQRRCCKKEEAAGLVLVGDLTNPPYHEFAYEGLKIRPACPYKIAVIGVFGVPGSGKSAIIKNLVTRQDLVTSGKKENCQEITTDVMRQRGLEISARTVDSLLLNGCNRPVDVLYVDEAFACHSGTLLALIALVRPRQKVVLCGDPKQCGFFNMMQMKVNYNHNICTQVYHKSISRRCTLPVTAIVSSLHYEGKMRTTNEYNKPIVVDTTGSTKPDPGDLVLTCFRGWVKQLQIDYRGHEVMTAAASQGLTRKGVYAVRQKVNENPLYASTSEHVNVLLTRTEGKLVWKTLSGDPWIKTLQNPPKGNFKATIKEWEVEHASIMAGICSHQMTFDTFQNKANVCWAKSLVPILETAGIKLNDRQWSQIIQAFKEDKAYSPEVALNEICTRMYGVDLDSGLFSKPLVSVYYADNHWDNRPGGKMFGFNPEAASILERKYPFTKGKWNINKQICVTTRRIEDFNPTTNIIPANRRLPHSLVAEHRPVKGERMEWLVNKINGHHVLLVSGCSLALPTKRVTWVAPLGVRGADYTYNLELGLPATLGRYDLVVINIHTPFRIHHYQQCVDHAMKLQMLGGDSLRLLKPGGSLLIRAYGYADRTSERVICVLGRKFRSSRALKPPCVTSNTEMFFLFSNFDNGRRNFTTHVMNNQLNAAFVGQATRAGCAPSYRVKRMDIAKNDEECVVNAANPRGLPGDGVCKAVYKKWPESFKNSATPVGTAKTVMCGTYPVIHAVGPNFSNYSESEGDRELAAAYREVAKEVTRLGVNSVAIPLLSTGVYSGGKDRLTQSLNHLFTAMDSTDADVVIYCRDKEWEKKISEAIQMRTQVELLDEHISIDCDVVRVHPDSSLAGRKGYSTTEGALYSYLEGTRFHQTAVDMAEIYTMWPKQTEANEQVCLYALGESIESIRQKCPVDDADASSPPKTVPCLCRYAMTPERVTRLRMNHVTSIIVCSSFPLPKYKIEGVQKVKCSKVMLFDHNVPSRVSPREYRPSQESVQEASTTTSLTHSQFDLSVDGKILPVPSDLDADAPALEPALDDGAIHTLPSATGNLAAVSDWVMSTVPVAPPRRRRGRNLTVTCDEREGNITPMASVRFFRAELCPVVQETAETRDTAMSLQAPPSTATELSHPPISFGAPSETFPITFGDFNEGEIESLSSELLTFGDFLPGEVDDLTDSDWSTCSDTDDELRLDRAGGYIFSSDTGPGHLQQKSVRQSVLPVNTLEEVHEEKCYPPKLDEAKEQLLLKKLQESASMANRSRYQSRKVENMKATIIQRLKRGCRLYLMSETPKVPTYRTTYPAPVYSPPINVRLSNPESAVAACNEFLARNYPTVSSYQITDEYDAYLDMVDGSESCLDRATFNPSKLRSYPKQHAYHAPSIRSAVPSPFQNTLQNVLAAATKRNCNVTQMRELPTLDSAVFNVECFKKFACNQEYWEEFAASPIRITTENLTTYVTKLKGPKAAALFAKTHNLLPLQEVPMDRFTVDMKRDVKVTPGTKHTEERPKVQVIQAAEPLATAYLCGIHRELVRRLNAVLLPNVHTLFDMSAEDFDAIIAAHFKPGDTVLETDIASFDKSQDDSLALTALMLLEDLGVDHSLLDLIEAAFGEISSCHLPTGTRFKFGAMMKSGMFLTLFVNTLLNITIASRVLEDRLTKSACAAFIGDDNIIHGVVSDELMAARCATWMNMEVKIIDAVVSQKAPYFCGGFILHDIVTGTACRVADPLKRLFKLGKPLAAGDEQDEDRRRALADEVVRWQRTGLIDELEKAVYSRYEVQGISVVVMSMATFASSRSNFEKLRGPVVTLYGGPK

In this assay the target is Polyprotein P1234 (Chikungunya virus (strain S27-African prototype)) (UniProt Q8JUX6). Briefly: Primary qHTS for inhibitors of NSP2Pro chikungunya virus (CHIKV). Note: nearly all actives have a fitted effect of over 60% in size. Particulars: FRET peptide cleavage, fluorescence 1 h; series mostly up to 24.9 µM; activity change, negative = inhibition: at the top concentration. The text has this:
PI: Natalia J. Martinez Ph.D. National Center for Advancing Translational Sciences (NCATS), National Institute of Health (NIH), Rockville, Maryland Chikungunya virus (CHIKV) is a mosquito-borne RNA virus that has emerged as one of the most important global arboviral threats in the last decade. Although the first CHIKV vaccine has recently been FDA approved for use in healthy adults at increased risk, to date, there are no available antiviral drugs for CHIKV infection. CHIKV nsP2 protease plays a crucial role in the processing of the viral polypeptide precursor to release enzymes required for viral replication, thus making it a promising drug target for antiviral discovery. Here, we established a high-throughput pipeline to identify small molecule inhibitors of nsP2 proteolytic activity. The pipeline is composed of a suite of 1,536-well in vitro assays to support quantitative high-throughput (qHTS) screening campaigns. Specifically, we developed a fluorescence resonance energy transfer (FRET)-based assay using a fluorogenic peptide substrate encompassing an endogenous cleavage site and purified recombinant protease domain (nsP2pro). Using this assay, we interrogated ~37,000 small molecules, including those in drug repurposing libraries as well as chemically diverse and medicinal chemistry-friendly compounds. Hits were selected for follow-up validation against full-length nsP2 and an additional peptide. FRET-based 1,536-well assays for papain, hepatitis C virus NS3-4A, and human furin proteases were implemented to characterize compound selectivity. […] Novel compounds were identified to be potential nsP2 inhibitors and molecular docking analyses were performed to explain the binding mode of selected hits. In vitro antiviral activity was evaluated for a subset of compounds using a high-throughput CHIKV infection assay. To our knowledge, the pipeline presented here is unprecedented for CHIKV antiviral discovery research.
PROTOCOL TABLE (as described by Inglese J, Shamu CE and Guy RK. 2007) SEQUENCE No. (e.g., 1, 2, 3, etc.); […] (e.g., Cells, Incubation, Reagent, etc.); VALUE; DESCRIPTION. 1; Control / Compound; 20 nL; Echo 655 acoustic dispenser, Greiner 1536-well solid bottom black plate. 2; Enzyme; 4 uL; BioRAPTR FRD liquid dispenser (Beckman Coulter). 3; Incubation; 15 min; room temperature. 4; Reagent; 4 uL; 2.5 uM Peptide 2 substrate. 5; Incubation; 1 hr; room temperature. 6; Detection; Fluorescence; WiewLux microplate reader (PerkinElmer), 525 nm excitation, 598/25 nm emission. NOTES (numbers refer to sequence numbers above). 1. Briefly, 20 nL DMSO, positive control ZnAc (20nM final concentration), and test compounds were transferred into a 1,536-well solid bottom black plate (789176-F, Greiner One) via Echo 655 acoustic dispenser (Beckman Coulter). For primary screens, compounds were tested at 7 concentrations, 1:3 dilution points ranging from 25 uM to 34 nM. Follow-up confirmatory screens were carried out at 11 concentrations, 1:3 dilution points from 25 uM to 0.42 nM. 2. Four uL nsP2pro enzyme mix (150 nM final concentration) in 10 mM Tris-HCl pH 8.0 with 0.01% Tween 20 assay buffer was dispensed into the plate using a BioRAPTR FRD liquid dispenser (Beckman Coulter). 3. The plate was incubated at room temperature (protected from light) for 15 min 4. Four microliter of peptide 2 substrate (2.5 uM final concentration) in assay buffer was added to the plate. 5. After 1 hour, plates were immediately read on a ViewLux high-throughput CCD imager (Exposure = 10 sec, Gain = High, Speed = Slow, Binning = 2X). The above assay was also incorporated in the NCATS HTS facility41, which allowed for robotic liquid and compound dispensing, microplate handling, and fluorescence reading.. REFERENCE: Inglese J, Shamu CE and Guy RK, Reporting data from high throughput screening of small molecule libraries, Nature Chemical Biology, 2007, 3(8): 438-441. doi.org/10.1038/nchembio0807-438.
For `CC1=C[C@@H](CNC2CCOCC2)[C@H](C(C)C)C[C@H]1Cc1nc2ccc(F)cc2[nH]1`, the “activity change, negative = inhibition” value is 3.26% [at 39.2 µM].
For `Cn1nnnc1Sc1ncnc2scc(-c3ccccc3[N+](=O)[O-])c12`, the “activity change, negative = inhibition” value is -0.0419%.
Same read-out and setting: to `O=C(Nc1ccc(O)c(-c2nc3ccccc3o2)c1)c1ccc(-c2cccc(Cl)c2)o1` belongs -11.1%.
Same read-out and setting: the figure for `CCC(CC)c1nn2cc(-c3ccccc3)nc2s1` is -32.1%.
In the case of `CCOCCCNC(=O)c1cc2c(=O)n3ccccc3nc2s1`, the “activity change, negative = inhibition” value was -12%.
On the same count and under the same terms, the figure for `CC(C)c1nccn1CCCNc1nc(-c2ccncc2)nc2c1cnn2C` is -1.75%.
Same read-out and setting: the figure for `CCOc1ccc(CCNC(=O)C2=C(C)C(=O)OC23CCC(C)CC3)cc1OCC` (stereo not given) is -4.16%; for `COc1ccc(C2CC(=O)N(Cc3ccccc3C)c3c2c(C)nn3-c2nc(C)cc(C)n2)c(OC)c1` (stereo not given) it is -7.48%; for `CC(=O)N1Cc2ccccc2CC2(CCN(Cc3ccc(O)cc3)CC2)C1` it is -17.4%.
Still for that read-out and setting: the figure for `Cc1ccc(-c2ccc(=O)n(CCNC(C)c3ccco3)n2)cc1` (stereo not given) is -11.9%; for `Cc1c(Cl)cccc1NC(=O)N1CCN(C(=O)c2nsc3ccccc23)CC1` it is -22.7%; for `CN1CCCN(C(=O)CN2CC3CC(C2)[C@H]2CCCC(=O)N2C3)CC1` (stereo not given in full) it is -11%.
Regarding `Cc1ccc(OCCn2c(CCNC(=O)c3ccccc3)nc3ccccc32)cc1`, the compound was classed as inactive.
Take `C[C@@H]1[C@H](O)[C@@H]2OC(=O)C3=C2[C@H](CCC3)[C@@]12C[C@@H](c1ccoc1)OC2=O`: the Potency was 5.44 µM (active).
Turning to `O=C(Nc1ccccc1-c1cn2c(CN3CCNCC3)csc2n1)c1ccc2ccccc2n1`, the “activity change, negative = inhibition” value is 17.2%.
Turning to `CCOC(=O)c1cccc(NC(=O)Cn2cnc3nc4c(cc3c2=O)CCCC4)c1`, the “activity change, negative = inhibition” value was -27.2%.
With `Cc1cccc(NC(=O)CSc2ncc(-c3ccccc3)[nH]2)c1C`, the “activity change, negative = inhibition” value is -16.9%.
Same read-out and setting: the figure for `C/C(=C\CC[C@@H](C)[C@H]1CC(O)[C@@]2(C)C3CC[C@H]4C(C)(C)[C@@H](OC5OCC(O)C(O)C5OC5OC(CO)C(O)C(O)C5O)CC[C@@]45C[C@@]35CC(O)[C@]12C)C(=O)O` (stereo not given in full) is -6.9% [at 10 µM].
On to `COc1cccc(CNc2ccc(S(=O)(=O)Nc3cc(C)on3)cc2)c1O`, for which the result was inactive.
As for `CCC(CC)[C@H](NC(C)=O)[C@@H]1[C@H](O)[C@@H](C(=O)O)C[C@H]1N=C(N)N`, the activity change, negative = inhibition was -4.24% [at 0.199 µM].
For the compound `O=C(Cn1nc2c(cc1=O)CCCCC2)NC1CCN(C(=O)c2cc3ccccc3[nH]2)CC1`, the “activity change, negative = inhibition” value was 4.65%.
Same read-out and setting: to `O=C(CSc1nccn1C1CCCC1)Nc1cc(C(F)(F)F)ccc1Cl` belongs -12.2%.
As to `COC(=O)c1ccccc1NC(=O)c1ccc(COc2ccccc2Cl)o1`, the “activity change, negative = inhibition” value is -24.7%.
Same read-out and setting: the figure for `CCC(=O)N1N=C(c2ccc(OC)cc2)CC1c1cn(-c2ccccc2)nc1-c1cccs1` (stereo not given) is -18.6%; for `COCCCN1CCC(NC(=O)c2cc(Cl)c(N)c3c2OCC3)CC1` it is -1.5%; for `CC12CCC(O)CC1=CCC1C2CCC2(C)C(c3cccnc3)=CCC12` (stereo not given) it is -16.8% [at 10 µM].
Regarding `Cc1ccccc1-c1nc(NCc2ccc(-c3cccnc3)cc2)c2ccccc2n1`, the “activity change, negative = inhibition” value is -3.76%.
Still for that read-out and setting: to `CCc1ccc(C(=O)CC2(O)C(=O)N(CCc3ccccc3)c3ccc(Br)cc32)cc1` (stereo not given) belongs -13.5%.
On to `COc1cccc(-c2cn3c(n2)N(C(=O)c2cnccn2)CCC3)c1`, for which the “activity change, negative = inhibition” value was 5.42%.
Regarding `Cc1ccc(C2CCN(C(=O)c3cnn(-c4ccccc4Cl)c3C3CCN(C(=O)OC(C)(C)C)CC3)C2)cc1` (stereo not given), the “activity change, negative = inhibition” value is -9.46%.
On the same count and under the same terms, the figure for `O=C(Nc1cc(C(F)(F)F)ccc1Cl)c1ccc2c(c1)CCN2S(=O)(=O)c1ccccc1` is -9.56%.
For `O=C(Nc1cc(-c2ccccc2)nn1-c1ccccc1F)c1ccc([N+](=O)[O-])cc1`, the “activity change, negative = inhibition” value is 8.97%.
Take `O=C(CN1CCOC1=O)N1CCn2nc(C(O)Cc3ccccc3)cc2C1` (stereo not given): the “activity change, negative = inhibition” value was -4.53%.
In the case of `O=C(Cn1nc(C2CC2)ccc1=O)NCCc1ccccc1`, the “activity change, negative = inhibition” value was -6.14%.
Take `OCC1(CCCc2ccccc2)CCCNC1` (stereo not given): the call was inactive.
As to `COc1ccc(-c2ccccc2C(=O)NCC#N)nn1`, the outcome was inactive.
Turning to `CN1CCN(C(=O)c2ccc(-c3cnc4c(O)ccc(C(=O)O)c4c3)cc2)CC1`, the call was inactive.
For `O=C(N[C@@H]1CCOC[C@H]1OCCO)c1ccc2c(c1)ncn2CCO`, the “activity change, negative = inhibition” value was -3.4%.
For `Cc1ccc(NC(=O)CCCn2c(=O)c3cccn3c3ccccc32)cc1Cl`, the “activity change, negative = inhibition” value was -22%.
For `CCOc1ccc(N(Cc2ccccc2)C(=O)c2nc(SCC)ncc2Cl)cc1`, the “activity change, negative = inhibition” value is 4.15%.
For the compound `COc1cccc(CNCCSc2nnnn2C)c1OCc1ccccc1Cl`, the “activity change, negative = inhibition” value is -28.7%.
Consider `Cc1ccc(Cl)cc1NC(=O)/C(C#N)=C\c1cn(Cc2ccc(F)cc2)c2ccccc12`, for which the outcome was inactive.
For `O=C(CCc1cn(Cc2ccc(F)cc2)c2ccccc12)NC1CCCCC1`, the “activity change, negative = inhibition” value was -6.32%.
Regarding `COc1ccc(N2Cc3cccc(C(=O)O)c3C2=O)cc1OC`, the “activity change, negative = inhibition” value is -3.96%.
Consider `COc1ncccc1-c1cc(-c2cn[nH]c2)c2cncn2c1`, for which the “outcome” value was “inactive [at 39.2 µM]”.
